The full data set covers some 8,800 targets. This sample favours those with a hit. About 0.5% of all pairs of compound and target were hits. Values without a mark were called inactive.
Legend:
Assay in all cases: log2 fold change, soluble protein after heating vs DMSO (PISA); higher = thermal stabilisation; K562 lysate, 10 uM; active = over 0.2 and 3.5 SD of the protein, either way, in both replicates (recomputed)
lapatinib = compound: CS(=O)(=O)CCNCc1ccc(-c2ccc3ncnc(Nc4ccc(OCc5cccc(F)c5)c(Cl)c4)c3c2)o1 [lapatinib]
Method in brief: (§1)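 K562 pellets were dounce-homogenised in PBS pH 7.4 containing 1 mM MgCl2, and the crude extract, at 1 mg/mL protein, was exposed to 10 μM compound for 30 min. Aliquots were heated for 3 min across 48°C-58°C, pooled, brought to 0.5% NP-40 at 4°C and spun at 21,000xg for 90 min, with the supernatant taken as soluble protein. TMTpro 16plex LC-MS/MS with equalised channel sums quantified that protein. Values are log-two fold changes in thermal stability relative to solvent controls, taken from duplicates.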

pictilisib = compound: CS(=O)(=O)N1CCN(Cc2cc3nc(-c4cccc5[nH]ncc45)nc(N4CCOCC4)c3s2)CC1 [pictilisib]
Method in brief: as §1

crizotinib = compound: C[C@@H](Oc1cc(-c2cnn(C3CCNCC3)c2)cnc1N)c1c(Cl)ccc(F)c1Cl [crizotinib]
Method in brief: as §1

[1] = compound: C[C@H](C1=CC=C(C=C1)C(=O)NC2=C3C=CNC3=NC=C2)N
Method in brief: as §1

duvelisib = compound: C[C@H](Nc1ncnc2nc[nH]c12)c1cc2cccc(Cl)c2c(=O)n1-c1ccccc1 [duvelisib]
Method in brief: as §1

gandotinib = compound: Cc1cc(Nc2cc(CN3CCOCC3)c3nc(C)c(Cc4ccc(Cl)cc4F)n3n2)n[nH]1 [gandotinib]
Method in brief: as §1

tozasertib = compound: Cc1cc(Nc2cc(N3CCN(C)CC3)nc(Sc3ccc(NC(=O)C4CC4)cc3)n2)n[nH]1 [tozasertib]
Method in brief: as §1

doramapimod = compound: Cc1ccc(-n2nc(C(C)(C)C)cc2NC(=O)Nc2ccc(OCCN3CCOCC3)c3ccccc23)cc1 [doramapimod]
Method in brief: as §1

bafetinib = compound: Cc1ccc(NC(=O)c2ccc(CN3CC[C@H](N(C)C)C3)c(C(F)(F)F)c2)cc1Nc1nccc(-c2cncnc2)n1 [bafetinib]
Method in brief: as §1

[2] = compound: Cc1cccc(CC(=O)N2CCc3c2ccc(-c2cn(C)c4ncnc(N)c24)c3F)n1
Method in brief: as §1

UniProt Q9BTC8, sequence (Q9BTC8 whole entry, looked up): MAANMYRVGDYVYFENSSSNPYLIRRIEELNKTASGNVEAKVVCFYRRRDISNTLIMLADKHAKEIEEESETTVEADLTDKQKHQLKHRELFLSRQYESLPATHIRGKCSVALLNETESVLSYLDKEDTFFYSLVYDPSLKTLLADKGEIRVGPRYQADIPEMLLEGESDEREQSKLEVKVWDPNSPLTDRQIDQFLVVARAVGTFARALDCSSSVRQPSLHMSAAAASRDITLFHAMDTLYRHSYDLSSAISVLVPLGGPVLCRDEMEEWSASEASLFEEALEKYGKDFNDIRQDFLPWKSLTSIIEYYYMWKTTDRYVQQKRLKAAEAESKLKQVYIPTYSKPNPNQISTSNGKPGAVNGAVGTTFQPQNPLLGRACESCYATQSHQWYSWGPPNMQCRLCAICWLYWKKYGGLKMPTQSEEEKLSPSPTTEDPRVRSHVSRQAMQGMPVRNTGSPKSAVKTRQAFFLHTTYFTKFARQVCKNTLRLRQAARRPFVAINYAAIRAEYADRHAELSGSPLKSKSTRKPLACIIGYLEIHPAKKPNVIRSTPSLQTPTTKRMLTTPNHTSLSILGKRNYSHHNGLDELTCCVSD
UniProt Q13423, sequence (Q13423 whole entry, looked up): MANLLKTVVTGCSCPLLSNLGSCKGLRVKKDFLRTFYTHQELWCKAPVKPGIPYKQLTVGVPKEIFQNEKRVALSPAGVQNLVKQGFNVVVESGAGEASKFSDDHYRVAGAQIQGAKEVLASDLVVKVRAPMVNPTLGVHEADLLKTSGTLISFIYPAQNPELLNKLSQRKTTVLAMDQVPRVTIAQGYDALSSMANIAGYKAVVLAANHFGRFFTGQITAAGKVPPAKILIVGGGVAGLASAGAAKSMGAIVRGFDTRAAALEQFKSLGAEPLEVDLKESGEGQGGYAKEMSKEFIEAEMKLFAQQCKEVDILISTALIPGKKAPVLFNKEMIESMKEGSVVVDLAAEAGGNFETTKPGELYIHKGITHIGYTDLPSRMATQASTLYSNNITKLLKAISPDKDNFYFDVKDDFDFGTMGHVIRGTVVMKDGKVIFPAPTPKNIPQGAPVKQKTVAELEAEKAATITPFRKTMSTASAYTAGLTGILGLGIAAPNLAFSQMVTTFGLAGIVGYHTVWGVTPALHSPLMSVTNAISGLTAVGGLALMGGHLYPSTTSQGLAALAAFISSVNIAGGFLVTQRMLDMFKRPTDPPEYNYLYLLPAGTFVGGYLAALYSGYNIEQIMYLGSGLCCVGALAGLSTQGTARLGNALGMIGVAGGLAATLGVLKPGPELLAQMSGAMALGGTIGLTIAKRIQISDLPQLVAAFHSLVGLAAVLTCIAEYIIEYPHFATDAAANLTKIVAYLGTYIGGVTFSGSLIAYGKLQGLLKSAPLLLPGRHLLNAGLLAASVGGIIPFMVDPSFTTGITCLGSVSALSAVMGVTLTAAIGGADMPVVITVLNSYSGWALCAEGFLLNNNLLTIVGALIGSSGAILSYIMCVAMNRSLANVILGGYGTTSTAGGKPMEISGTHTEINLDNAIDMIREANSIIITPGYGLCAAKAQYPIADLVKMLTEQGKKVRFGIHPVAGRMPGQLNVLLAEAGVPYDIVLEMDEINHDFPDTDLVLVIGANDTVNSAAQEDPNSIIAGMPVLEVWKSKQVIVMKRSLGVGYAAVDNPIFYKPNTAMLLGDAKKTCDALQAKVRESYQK
UniProt Q6IBW4, sequence (Q6IBW4 whole entry, looked up): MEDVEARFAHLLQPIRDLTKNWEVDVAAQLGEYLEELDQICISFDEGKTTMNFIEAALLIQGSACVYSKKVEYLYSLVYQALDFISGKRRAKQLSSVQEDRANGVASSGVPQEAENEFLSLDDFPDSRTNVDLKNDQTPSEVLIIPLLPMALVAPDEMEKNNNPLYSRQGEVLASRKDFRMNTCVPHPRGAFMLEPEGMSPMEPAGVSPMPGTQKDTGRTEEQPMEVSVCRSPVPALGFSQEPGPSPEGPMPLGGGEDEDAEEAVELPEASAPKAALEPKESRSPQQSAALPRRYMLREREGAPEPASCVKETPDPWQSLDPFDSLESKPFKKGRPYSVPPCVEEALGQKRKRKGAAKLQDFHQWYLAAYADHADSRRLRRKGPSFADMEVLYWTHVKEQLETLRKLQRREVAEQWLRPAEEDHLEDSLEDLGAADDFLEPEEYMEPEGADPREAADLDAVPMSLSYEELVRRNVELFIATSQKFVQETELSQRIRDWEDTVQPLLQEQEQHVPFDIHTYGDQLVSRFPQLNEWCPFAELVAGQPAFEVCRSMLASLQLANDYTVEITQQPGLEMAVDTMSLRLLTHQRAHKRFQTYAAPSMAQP
UniProt Q96IY1, sequence (Q96IY1 whole entry, looked up): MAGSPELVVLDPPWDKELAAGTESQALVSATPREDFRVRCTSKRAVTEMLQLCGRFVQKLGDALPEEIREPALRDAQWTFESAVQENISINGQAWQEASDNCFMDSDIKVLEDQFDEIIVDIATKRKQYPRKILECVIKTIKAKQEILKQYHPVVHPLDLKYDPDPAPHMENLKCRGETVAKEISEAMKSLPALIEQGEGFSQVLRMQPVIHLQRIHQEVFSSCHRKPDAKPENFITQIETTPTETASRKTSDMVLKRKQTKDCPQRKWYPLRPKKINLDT
UniProt P28331, sequence (P28331 whole entry, looked up): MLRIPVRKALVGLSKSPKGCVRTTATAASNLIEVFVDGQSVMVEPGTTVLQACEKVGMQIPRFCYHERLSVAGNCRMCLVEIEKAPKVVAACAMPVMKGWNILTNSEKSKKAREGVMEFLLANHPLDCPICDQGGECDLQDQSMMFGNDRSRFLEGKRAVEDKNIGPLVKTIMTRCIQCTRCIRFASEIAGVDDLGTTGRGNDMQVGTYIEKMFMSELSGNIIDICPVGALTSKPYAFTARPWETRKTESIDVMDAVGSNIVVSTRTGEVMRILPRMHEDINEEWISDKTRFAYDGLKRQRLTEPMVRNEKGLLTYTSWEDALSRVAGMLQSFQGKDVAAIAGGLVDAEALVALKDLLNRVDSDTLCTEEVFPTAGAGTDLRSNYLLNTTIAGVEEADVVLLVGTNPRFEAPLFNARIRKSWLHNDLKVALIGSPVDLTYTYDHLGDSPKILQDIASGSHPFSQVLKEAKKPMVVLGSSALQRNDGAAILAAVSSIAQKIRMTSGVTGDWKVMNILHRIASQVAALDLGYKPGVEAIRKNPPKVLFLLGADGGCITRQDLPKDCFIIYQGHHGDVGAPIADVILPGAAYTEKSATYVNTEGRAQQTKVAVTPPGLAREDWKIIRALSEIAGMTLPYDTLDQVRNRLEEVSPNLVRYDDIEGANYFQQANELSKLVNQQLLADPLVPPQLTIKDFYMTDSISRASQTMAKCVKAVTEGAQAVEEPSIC
UniProt O94776, sequence (O94776 whole entry, looked up): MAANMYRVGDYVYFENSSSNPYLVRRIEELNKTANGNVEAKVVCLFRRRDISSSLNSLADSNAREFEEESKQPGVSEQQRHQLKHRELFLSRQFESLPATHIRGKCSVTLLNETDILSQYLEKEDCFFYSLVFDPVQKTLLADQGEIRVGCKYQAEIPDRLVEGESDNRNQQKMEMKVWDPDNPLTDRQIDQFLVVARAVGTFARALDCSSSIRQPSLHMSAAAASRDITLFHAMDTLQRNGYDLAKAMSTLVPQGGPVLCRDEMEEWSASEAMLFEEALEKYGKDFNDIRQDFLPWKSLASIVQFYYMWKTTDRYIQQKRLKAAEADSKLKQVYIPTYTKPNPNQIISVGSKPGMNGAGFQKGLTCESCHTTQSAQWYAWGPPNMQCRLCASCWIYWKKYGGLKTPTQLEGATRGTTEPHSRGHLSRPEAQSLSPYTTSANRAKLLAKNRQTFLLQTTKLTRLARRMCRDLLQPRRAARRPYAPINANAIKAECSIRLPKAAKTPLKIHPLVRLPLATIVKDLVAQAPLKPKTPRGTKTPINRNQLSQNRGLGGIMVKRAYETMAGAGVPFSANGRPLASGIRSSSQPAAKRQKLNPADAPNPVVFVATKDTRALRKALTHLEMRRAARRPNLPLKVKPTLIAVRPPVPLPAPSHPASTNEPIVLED
UniProt Q8NCF5, sequence (Q8NCF5 whole entry, looked up): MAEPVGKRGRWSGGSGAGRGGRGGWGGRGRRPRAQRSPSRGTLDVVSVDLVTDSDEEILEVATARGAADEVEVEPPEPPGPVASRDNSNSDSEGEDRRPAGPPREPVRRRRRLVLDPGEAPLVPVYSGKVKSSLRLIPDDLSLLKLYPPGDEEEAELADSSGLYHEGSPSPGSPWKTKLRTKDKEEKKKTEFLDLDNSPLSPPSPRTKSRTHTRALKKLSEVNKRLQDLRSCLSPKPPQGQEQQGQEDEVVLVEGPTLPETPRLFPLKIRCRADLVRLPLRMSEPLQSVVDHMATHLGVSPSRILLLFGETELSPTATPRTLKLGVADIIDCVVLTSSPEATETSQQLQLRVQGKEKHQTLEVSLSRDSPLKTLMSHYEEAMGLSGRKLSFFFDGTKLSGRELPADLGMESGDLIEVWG
UniProt Q8IVI9, sequence (Q8IVI9 whole entry, looked up): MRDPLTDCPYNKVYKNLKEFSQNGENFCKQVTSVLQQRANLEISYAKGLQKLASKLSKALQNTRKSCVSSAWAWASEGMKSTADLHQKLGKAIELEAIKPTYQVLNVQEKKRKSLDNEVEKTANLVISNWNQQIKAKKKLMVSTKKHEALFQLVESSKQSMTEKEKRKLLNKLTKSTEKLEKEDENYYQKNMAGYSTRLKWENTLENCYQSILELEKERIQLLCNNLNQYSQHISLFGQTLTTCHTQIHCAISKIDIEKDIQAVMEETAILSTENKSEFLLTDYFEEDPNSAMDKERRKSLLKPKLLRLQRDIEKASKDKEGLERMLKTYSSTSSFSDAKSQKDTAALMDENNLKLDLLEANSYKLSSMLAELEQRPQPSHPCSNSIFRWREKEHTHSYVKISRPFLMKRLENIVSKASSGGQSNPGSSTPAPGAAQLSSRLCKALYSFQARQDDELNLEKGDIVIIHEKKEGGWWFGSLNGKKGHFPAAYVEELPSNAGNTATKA

Row | Target | log2 fold change (lapatinib) | log2 fold change (pictilisib) | log2 fold change (crizotinib) | log2 fold change [1] | log2 fold change (duvelisib) | log2 fold change (gandotinib) | log2 fold change (tozasertib) | log2 fold change (doramapimod) | log2 fold change (bafetinib) | log2 fold change [2]
1 | NUP210 (UniProt Q8TEM1) | -0.074 | -0.076 | -0.028 | -0.034 | 0.013 | -0.08 | -0.012 | -0.017 | -0.007 | 0.044
2 | NFATC2IP (UniProt Q8NCF5) | 0.002 | -0.091 | 0.027 | 0.059 | -0.067 | 0.039 | -0.035 | 0.001 | -0.169 | -0.018
3 | NCAPH2 (UniProt Q6IBW4) | -0.075 | -0.023 | -0.04 | -0.01 | -0.03 | -0.052 | 0.058 | -0.051 | -0.036 | 0.185
4 | NDUFS1 isoform 2 (UniProt P28331) | 0.023 | -0.014 | 0.034 | 0.009 | -0.01 | -0.006 | 0.03 | 0.024 | -0.013 | -0.006
5 | MTA2 (UniProt O94776) | -0.003 | 0.017 | 0 | 0.013 | 0 | -0.033 | -0.016 | 0.031 | -0.009 | 0.021
6 | NBN (UniProt O60934) | 0.008 | -0.006 | -0.028 | 0.033 | -0.006 | -0.05 | 0.032 | 0.001 | -0.016 | -0.026
7 | NSL1 (UniProt Q96IY1) | -0.003 | -0.032 | 0.051 | 0.001 | -0.033 | 0.094 | -0.01 | -0.047 | 0.034 | 0.006
8 | NBEAL2 (UniProt Q6ZNJ1) | -0.065 | -0.016 | -0.069 | -0.006 | 0.04 | -0.157 | 0.02 | 0.008 | -0.056 | 0.072
9 | NFATC1 (UniProt O95644) | -0.003 | -0.088 | -0.111 | -0.136 | 0.007 | 0.132 | -0.002 | 0.017 | -0.043 | 0.179
10 | NOSTRIN (UniProt Q8IVI9) | -0.022 | -0.011 | 0.06 | 0.017 | 0.047 | -0.047 | 0.058 | -0.03 | -0.078 | -0.012
11 | MTA3 (UniProt Q9BTC8) | 0.006 | 0.026 | -0.058 | -0.022 | 0.001 | -0.013 | -0.008 | 0.002 | -0.048 | 0.051
12 | MSH6 (UniProt P52701) | -0.004 | -0.005 | -0.076 | -0.003 | 0.014 | -0.087 | 0.013 | 0.037 | -0.051 | 0.022
13 | NNT (UniProt Q13423) | -0.047 | -0.046 | 0.03 | 0.013 | 0.039 | -0.445 (active) | -0.014 | 0.011 | -0.006 | 0.003
14 | NUP205 (UniProt Q92621) | -0.03 | -0.041 | -0.1 | -0.047 | -0.008 | -0.143 | 0.015 | 0.043 | -0.089 | 0.031

— the supplement of paper PMC10849652
